Laboratory results as given in PubChem BioAssay AID588342 (National Center for Advancing Translational Sciences (NCATS), 2011).
Hit rate of the full screen: of about 360,000 compounds, about 25,000 (6.9%) were called active. Roughly 9% stayed inconclusive and do not appear here. The call rests on the fitted dose curve; in most records, active means well fitted inhibition curve with a large enough effect; inconclusive means small, poorly fitted or top-dose-only effect; inactive means flat fitted curve, though single readings scatter. Only a selection was taken, and actives are over-represented in it overall.

What follows are compounds tested against Luciferin 4-monooxygenase (Photinus pyralis) (UniProt P08659) (assay: qHTS profiling assay for firefly luciferase inhibitor/activator using purifed enzyme and Km concentrations of substrates (counterscreen for miR-21 project)). Details: purified FLuc, luminescence inhibition; series mostly up to 57.5 µM; activity change, negative = inhibition: at the top concentration.
Method in brief: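 Purified P. pyralis luciferase (10nM final) with 10uM D-luciferin and 10uM ATP (Km levels) in 50mM Tris acetate pH 7.5, 10mM Mg acetate, 0.01% Tween-20, 0.05% BSA; qHTS 6-point titration, ~60 µM downward; luminescence read.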
Further: nearly all actives have a fitted effect of over 55% in size.
Potency means the concentration at half of the fitted maximal effect.
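Wherever activity change, negative = inhibition is given: plate controls were vehicle for no effect and reference inhibitor for full effect.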

Chain of Luciferin 4-monooxygenase (Photinus pyralis) (P08659 whole entry, looked up): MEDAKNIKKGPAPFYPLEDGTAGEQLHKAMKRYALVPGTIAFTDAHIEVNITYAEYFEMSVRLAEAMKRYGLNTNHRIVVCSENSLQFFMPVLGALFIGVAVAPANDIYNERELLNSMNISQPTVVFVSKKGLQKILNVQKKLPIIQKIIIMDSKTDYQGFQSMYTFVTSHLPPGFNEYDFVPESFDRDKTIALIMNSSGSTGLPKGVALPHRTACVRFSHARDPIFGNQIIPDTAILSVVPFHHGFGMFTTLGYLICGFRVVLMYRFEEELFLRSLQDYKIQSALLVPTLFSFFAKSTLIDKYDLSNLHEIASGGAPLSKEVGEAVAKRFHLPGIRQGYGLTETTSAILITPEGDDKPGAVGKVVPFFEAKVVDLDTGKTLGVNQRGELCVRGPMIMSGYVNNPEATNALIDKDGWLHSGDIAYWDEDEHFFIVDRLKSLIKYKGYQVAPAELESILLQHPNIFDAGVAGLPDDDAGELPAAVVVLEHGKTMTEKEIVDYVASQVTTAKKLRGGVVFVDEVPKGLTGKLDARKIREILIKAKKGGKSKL

Row | Structure (SMILES) | activity change, negative = inhibition | Potency
1 | COc1ccc(N2C(=O)CSC23C(=O)N(Cc2cccc(F)c2)c2ccccc23)cc1Cl (centres undefined) | -0.272% (inactive) | –
2 | COC(=O)CC1=NN(c2ccccc2)C(=O)C1 | 1.6% (inactive) | –
3 | O=C(O)c1ccc(NC(=O)c2cn(-c3ccccc3)nc2-c2ccc(Cl)cc2)cc1 | – | 6.75 µM (active)
4 | COC(=O)c1cc2c(N)c(C(=O)c3ccc(Cl)cc3)sc2nc1C(OC)OC | -11.4% (inactive) | –
5 | COc1ccccc1C(=O)Nn1cnnc1 | 6.9% (inactive) | –
6 | O=C1NN(c2ccccc2)C(=O)/C1=C/c1ccc(-c2cccc(C(=O)O)c2)o1 | – | 26.9 µM (active)
7 | COC(=O)c1ccc(NC(=O)c2ccccc2NS(=O)(=O)c2ccccc2)cc1 | – | 16.9 µM (active)
8 | Cc1ccc2nc(-c3ccncc3)cc(C(=O)Nc3ccc4c(c3)OCCO4)c2c1 | -14.4% (inactive) | –
9 | Cc1ccc(NC(=O)CSc2nc3ccccc3c3nc(CCn4cncc4C)nn23)cc1F | 3.74% (inactive) | –
10 | Cc1cccc(C2=N/C(=C/c3cccs3)C(=O)O2)c1 | – | 2.69 µM (active)
11 | CCN1/C(=C/C(=S)Nc2ccccc2)Sc2ccccc21 | – | 10.7 µM (active)
12 | CCc1ccccc1NS(=O)(=O)c1ccc2nc(-c3ccccc3)[nH]c2c1 | -4.06% (inactive) | –
13 | Cc1ccccc1-c1cc(C(=O)NCc2cccs2)n(CC2CC(c3cccnc3)=NO2)n1 (centres undefined) | -1.1% (inactive) | –
14 | CCOc1cc(C(=S)N2CCOCC2)ccc1O | -19.3% (inactive) | –
15 | CCOc1ccccc1CNC(=O)c1cnc2c(-c3ccc(OCC)c(OCC)c3)c(C)nn2c1C | -1.62% (inactive) | –
16 | CCc1nnc(SCC(=O)Nc2cc(OC)ccc2OC)nc1CC | 0.467% (inactive) | –
17 | Cc1ccc(OCC(=O)Nc2ccc(NC(=O)c3cccs3)cc2)c(C)c1 | -0.406% (inactive) | –
18 | CCc1nc2c(cnn2-c2ccc(C)cc2)c(=O)n1-c1ccc(C)cc1 | 2.3% (inactive) | –
19 | COc1cc(C(=O)Nc2ncccc2C)ccc1OCC(=O)N1CCOCC1 | 3.05% (inactive) | –
20 | CC(C)(C)NC(=O)CSc1nc(-c2ccc(F)cc2)cc(C(F)(F)F)n1 | 2.93% (inactive) | –
21 | Cc1nc(SCC(=O)N2CCN(c3ccccc3)CC2)[nH]c(=O)c1C | 1.39% (inactive) | –
22 | O=C(Cn1c(=O)n(-c2ccc(F)cc2)c(=O)c2sccc21)Nc1cccc(C(F)(F)F)c1 | -6.93% (inactive) | –
23 | COCCn1c(SCC(=O)Nc2cc(Cl)ccc2OC)nc2c(c1=O)SC(C)C2 (centres undefined) | 2.83% (inactive) | –
24 | O=C(/C=C/c1ccc(Cl)cc1)NCCCn1ccnc1 | -9.77% (inactive) | –
25 | Clc1cccc(N=C2NN=C(c3ccc4c(c3)OCCO4)CS2)c1 | – | 2.13 µM (active)
26 | CCOC(=O)C1CCCN(C(=O)c2ccc(C)c(S(=O)(=O)N3CCCCC3)c2)C1 (centres undefined) | -3.18% (inactive) | –

Row | Structure (SMILES) | activity change, negative = inhibition | Potency
27 | CC(C)CCC(C)NC(=O)c1ccc2nccnc2c1 (centres undefined) | -15% (inactive) | –
28 | O=C(NCc1ccccn1)C1CCN(S(=O)(=O)c2ccc(Br)cc2)CC1 | – | inactive
29 | COc1ccc(/C(C)=N\NC(=O)c2ccc(-c3ccccc3)cc2)c(F)c1 | 1.48% (inactive) | –
30 | CC(=O)N1c2ccc(S(=O)(=O)N3CCCCCC3)cc2CC1C(=O)NCc1ccccc1C (centres undefined) | -6.6% (inactive) | –
31 | COc1ccc(S(=O)(=O)NCc2cccn2Cc2cccc(C)c2)cc1Cl | -8.6% (inactive) | –
32 | CC(OC(=O)Cc1ccc(F)cc1)C(=O)N1CCc2ccccc21 (centres undefined) | 1.31% (inactive) | –
33 | COc1ccc(-c2cc(-c3ccccc3)nc3c2COc2ccc(Cl)cc2-3)cc1 | -0.771% (inactive) | –
34 | Cc1ccccc1C(=O)NC(=S)Nc1ccc(N2CCN(C(=O)c3ccccc3)CC2)cc1 | 2.99% (inactive) | –
35 | CC(=O)c1ccc(N2CCN(C(=O)c3ccc(Cl)c(S(=O)(=O)NC4CC4)c3)CC2)c(F)c1 | -5.23% (inactive) | –
36 | Cc1ccccc1CNC(=O)c1cccc(NC(=O)c2nsc3ccccc23)c1 | – | 5.36 µM (active)
37 | CCCn1c(=O)c(-c2ccccc2)c(O)c2ccccc21 | 3.5% (inactive) | –
38 | CCOc1ccc2c(c1)C(c1ccc(C)cc1)=NNC(c1ccc(C)cc1)=N2 | – | 23.9 µM (active)
39 | CCOc1ccc(OCc2ccc(C(=O)N(C)c3ccccc3)o2)cc1 | -13.9% (inactive) | –
40 | CCCn1c(=N)c(C(=O)NCc2ccccc2)cc2c(=O)n3cccc(C)c3nc21 | -0.698% (inactive) | –
41 | CCCc1nnc(NC(=O)c2cccs2)s1 | – | 16.9 µM (active)
42 | CCCS(=O)(=O)c1c(Nc2ccccc2C)sc(C(=O)c2ccccc2)c1N | 1.11% (inactive) | –
43 | CCn1cc(C(=O)OCC(=O)Nc2cc(C)cc(C)c2)c(=O)c2ccc(C)nc21 | -2.09% (inactive) | –
44 | Cc1cc(NC(=O)CSCc2ccccc2C)no1 | -1.06% (inactive) | –
45 | COc1ccc(Cc2nc3ccc(C(=O)NCc4ccccc4Cl)cc3o2)cc1 | -11% (inactive) | –
46 | O=C(CSc1nnc(COc2ccc(Cl)cc2)n1Cc1ccco1)N1CCNC1=O | 5.23% (inactive) | –
47 | CC(C)(C)OC(=O)N1CCC(c2c(C(=O)NCCc3ccsc3)cnn2-c2ccc(F)cc2F)CC1 | -7.33% (inactive) | –
48 | Cn1c(-c2ccco2)nc2cc3ccccc3cc21 | – | 0.12 µM (active)
49 | CC(=O)Nc1ccc(/C=N/NC(=O)c2cccs2)cc1 | – | 12 µM (active)
50 | CCOC(=O)c1sc(/N=C/C2=C(O)CC(C)(C)CC2=O)c(C(=O)OCC)c1C | – | 19 µM (active)
51 | COc1ccc(S(=O)(=O)NCCSc2nnnn2-c2ccccc2)cc1 | 7.96% (inactive) | –
52 | COc1cccc(Nc2nnc(SCC(=O)N3CC(C)OC(C)C3)s2)c1 (centres undefined) | – | 21.3 µM (active)

Row | Structure (SMILES) | activity change, negative = inhibition | Potency
53 | CS(=O)(=O)Nc1ccc(C(=O)N2CCCC2)cc1 | 1.38% (inactive) | –
54 | COc1ccc(NC2CCCN(C(=O)c3ccncc3)C2)cc1 (centres undefined) | 0.516% (inactive) | –
55 | CCCCc1nn2c(=O)cc(COC(=O)c3ccc(NC(=O)c4ccccc4C)cc3)nc2s1 | -2.13% (inactive) | –
56 | O=C(Cc1c(F)cccc1Cl)Nc1ncc([N+](=O)[O-])s1 | – | 21.3 µM (active)
57 | COc1ccc(NC(=O)CN(C)C(=O)/C=C/c2cn(Cc3ccccc3)nc2-c2cccnc2)cc1 | -3.23% (inactive) | –
58 | Cc1nc2ccccc2n1CC(=O)N/N=C/c1cccs1 | 4.13% (inactive) | –
59 | COc1ccc(C(=O)OCC(=O)Nc2ccc3[nH]c(=O)[nH]c3c2)c(OC)c1OC | 0.847% (inactive) | –
60 | Cc1sc2ncnc(Sc3nc4ccccc4s3)c2c1C | -17.6% (inactive) | –
61 | O=C(c1ccc(S(=O)(=O)c2ccccc2)cc1)N1CCCCCC1 | 4.38% (inactive) | –
62 | CC(NC(=O)CCc1cn(Cc2ccccc2Cl)c2ccccc12)c1ccccc1 (centres undefined) | 6.58% (inactive) | –
63 | CCN(CC)Cc1cc(C(C)=O)ccc1O | -1.11% (inactive) | –
64 | CN(CC(=O)Nc1ccccc1F)S(=O)(=O)c1ccc2c(c1)c(=O)n(C)c(=O)n2C | -1.96% (inactive) | –
65 | Cc1ccccc1OCCC(=O)OCC(=O)NCCc1ccc(S(N)(=O)=O)cc1 | 0.732% (inactive) | –
66 | Cc1sc2ncn(CC(=O)N3CCN(c4ccc(F)cc4)CC3)c(=O)c2c1S(=O)(=O)N1CCN(c2ncccn2)CC1 | -11.7% (inactive) | –
67 | CCOc1ccc(NC(=O)COc2ccc(C(=O)N3CCC(C(N)=O)CC3)cc2OC)cc1 | 3.81% (inactive) | –
68 | CCOC(=O)c1c(C)[nH]c(C)c1S(=O)(=O)N1CCCC(C(=O)NCc2ccccc2Cl)C1 (centres undefined) | -8.43% (inactive) | –
69 | CCOc1ccc(N2C(=O)CC(N(CCc3ccc(OC)c(OC)c3)C(=S)Nc3ccccc3)C2=O)cc1 (centres undefined) | 0.272% (inactive) | –
70 | CCc1ccc(NC(=O)C2CCCN2S(=O)(=O)c2ccc3nc(-c4ccccc4)[nH]c3c2)cc1 (centres undefined) | -18.6% (inactive) | –
71 | c1ccc(Nc2nc(-c3ccncc3)cs2)nc1 | – | 4.78 µM (active)
72 | CCCNC(=O)Nc1ccccc1C(=O)Nc1ccc(OC)cc1 | -14.9% (inactive) | –
73 | CC(C(=O)O)n1cnc2sc3c(c2c1=O)CCCC3 (centres undefined) | -12.5% (inactive) | –
74 | O=[N+]([O-])c1ccc2oc(-c3cccc(O)c3)nc2c1 | – | 2.13 µM (active)
75 | Cc1cc(=O)oc2cc(OCC(=O)Nc3nnc(C4CC4)s3)ccc12 | 1.19% (inactive) | –
76 | Cn1c(=NC(=O)c2cnccn2)sc2ccccc21 | – | 4.78 µM (active)
77 | COc1ccc2oc(=O)c(C(=O)NCc3ccccn3)cc2c1 | -18.7% (inactive) | –
78 | Cc1[nH]c2ccccc2c1SCC(=O)Nc1nccs1 | – | 23.9 µM (active)

Row | Structure (SMILES) | activity change, negative = inhibition | Potency
79 | CCn1c(COc2cccc(OC)c2)nnc1SCC(=O)N1CCOCC1 | 6.62% (inactive) | –
80 | COc1cc(-c2noc(C3CCCN(S(=O)(=O)c4cccc(Cl)c4)C3)n2)cc(OC)c1OC (centres undefined) | 1.11% (inactive) | –
81 | COc1ccc(NC(=O)c2ccc3nc(C(C)C)oc3c2)cc1OC | -17.7% (inactive) | –
82 | CC(C)(C)NS(=O)(=O)c1ccc(NC(=O)NC2CCCCC2)cc1 | -10.9% (inactive) | –
83 | CCOC(=O)c1c(SCC(=O)Nc2cccc(C)c2C)nc(=O)[nH]c1C | 2.11% (inactive) | –
84 | CCOC(=O)CSc1nnc(NC(=O)c2cccc(S(=O)(=O)N3CCCCC3)c2)s1 | -2.28% (inactive) | –
85 | CC(=O)NCCc1nc2cc(NC(=O)c3ccccc3)ccc2n1C | – | 16.9 µM (active)
86 | CCc1nnc(SCc2c(F)cccc2Cl)c2cc3sccc3n12 | -0.0505% (inactive) | –
87 | CN(Cc1ccccc1)C(=O)COc1ccccc1 | – | 9.53 µM (active)
88 | O=[N+]([O-])c1ccc(N/N=C2/CCCCC2c2ccccn2)c([N+](=O)[O-])c1 (centres undefined) | -12.6% (inactive) | –
89 | COc1ccc(-c2cn3ccsc3n2)cc1 | – | 2.39 µM (active)
90 | CCN1C(=O)/C(=C2/Sc3ccccc3N2CCCS(=O)(=O)O)SC1=S | -7.47% (inactive) | –
91 | CN1CCN(S(=O)(=O)c2cccc(C(=O)O)c2)CC1 | -0.781% (inactive) | –
92 | O=C(NCc1cccs1)c1cc(-c2ccccn2)nc2ccc(Br)cc12 | 4.27% (inactive) | –
93 | CC1CCCC(NC(=O)c2cc(S(=O)(=O)N3CCCCC3)ccc2Cl)C1C (centres undefined) | 2.31% (inactive) | –
94 | CCOCc1nnc(NC(=O)CSc2ccc(C)cc2)s1 | 2.73% (inactive) | –
95 | CCOC(=O)c1cnc2c(c(C)nn2CC)c1Cl | 1.72% (inactive) | –
96 | O=C(Nc1nnc(C2CC2)s1)c1ccccn1 | – | 10.7 µM (active)
97 | CCOc1ccc(NC(=O)COC(=O)C2CCC(=O)N2)c([N+](=O)[O-])c1 (centres undefined) | -10.7% (inactive) | –
98 | COc1ccccc1C(CNC(=O)c1cccc(S(=O)(=O)Nc2ccc(F)cc2)c1)N(C)C (centres undefined) | -2.1% (inactive) | –
99 | Cc1ccc(F)cc1S(=O)(=O)N1CCC(c2nc3ccccc3s2)CC1 | -14.2% (inactive) | –
100 | COc1ccc(-c2cn3c(n2)sc2cc(C(=O)Nc4ccccc4F)ccc23)cc1 | -7.07% (inactive) | –
101 | CC(=O)O[C@H]1c2ccccc2-c2ccccc2[C@@H]1OC(C)=O | 0.976% (inactive) | –
102 | NC(=O)c1cc2ccccc2o/c1=N/NC(=O)c1cccc(F)c1 | -6.69% (inactive) | –
103 | COc1ccc(CCNC(=O)c2cc3cccc4c3n2CC(C)S4)c(OC)c1OC (centres undefined) | -16.9% (inactive) | –
104 | Cc1cccc(-n2c(SCC(N)=O)nc3c(oc4ccccc43)c2=O)c1 | – | inactive
